# Hits are enriched below; roughly 31% of the tested compounds scored in any of these assays.
# CYP2C9 inh = human CYP2C9 inhibition; P11712; CYP2C9 Supersomes, luciferin-H conversion, luminescence; inhibition, % at 5 µM; 96,000 compounds, 20% hits;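 active = blocking of liver enzyme CYP2C9 beyond about 50% at 5 µM, limit read from the data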
# CYP2C19 act = increases human CYP2C19 enzyme activity; P33261; recombinant CYP2C19, luciferin-H EGE luminescence; active compounds read high; 0 = fully inhibited enzyme, 1 = untreated enzyme; activation factor at 5 µM; 96,000 tested, under 10 active; AID 1025;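 active = activation factor of at least 2 at 5 µM in the primary screen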;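 note: 0 = wells with 2.5 mM tranylcypromine and 1 = vehicle-only wells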
# Target sequence (P33261 whole entry, looked up): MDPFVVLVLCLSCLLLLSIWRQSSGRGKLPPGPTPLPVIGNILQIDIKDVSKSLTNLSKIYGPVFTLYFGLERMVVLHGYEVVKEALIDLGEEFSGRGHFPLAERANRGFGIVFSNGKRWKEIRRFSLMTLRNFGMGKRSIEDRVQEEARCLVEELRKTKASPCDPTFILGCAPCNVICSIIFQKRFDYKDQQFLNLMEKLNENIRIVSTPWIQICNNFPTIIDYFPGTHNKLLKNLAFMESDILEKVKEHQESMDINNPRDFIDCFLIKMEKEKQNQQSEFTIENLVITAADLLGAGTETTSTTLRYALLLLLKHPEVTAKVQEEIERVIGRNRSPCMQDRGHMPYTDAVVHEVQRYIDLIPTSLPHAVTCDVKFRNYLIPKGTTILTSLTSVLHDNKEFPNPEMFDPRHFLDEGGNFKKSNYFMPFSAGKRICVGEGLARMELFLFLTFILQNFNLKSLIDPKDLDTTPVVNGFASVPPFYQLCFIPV
# CYP2C19 inhib = blocks human cytochrome P450 2C19; CYP2C19 Supersomes, luciferin-H EGE luminescence, 30 min; inhibition, % at 5 µM; 96,000 compounds, 21% hits;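 active = CYP2C19 inhibition above a set limit at 5 µM in the primary screen, cut at about 50% in these data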;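 note: plate controls were negative control wells for no effect and 2.5 mM tranylcypromine positive control for full effect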
# CYP2C9 activ = increases human cytochrome P450 2C9 activity; recombinant CYP2C9, luciferin-H conversion, luminescence; active compounds read high; factor 1 = untreated enzyme, 0 = blocked; 96,000 compounds, 1.4% hits; AID 1024; activation factor at 5 µM; P11712;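 active = activation factor of 2 or more for CYP2C9 at a 5 µM dose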;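 note: 0 = sulfaphenazole-blocked wells and 1 = vehicle-only wells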
# * marks the source's active call; other numbers are inactive results.
SMILES,CYP2C9 inh,CYP2C19 act,CYP2C19 inhib,CYP2C9 activ
COCC(=O)Nc1cc(C(=O)Nc2ccccc2C)ccc1Cl,29.7,0.8,17.0,0.7
Cc1ccnc(N2CCC(C(=O)Nc3cccc(C(F)(F)F)c3)CC2)n1,3.8,0.1,91.4*,1
CCN(CC)C(=O)Nc1ccccc1C,-13.1,1.1,-8.0,1.1
CCOc1cc(C(=S)N2CCC(O)CC2)ccc1OS(=O)(=O)c1ccc(Br)cc1,67.5*,0.1,86.7*,0.3
O=c1[nH]c(CN2CCN(Cc3ccc4c(c3)OCO4)CC2)nc2sc3c(c12)CCC3,-21.5,0.9,10.5,1.2
CN1C(=O)CC(C(=O)Nc2ccc(F)cc2)SC1=Nc1ccc2c(c1)OCO2 (configuration not stated),98.9*,0.4,57.5*,0
Cc1ccc(CSCC(=O)N/N=C/c2sccc2C)cc1,40.3,0.2,83.2*,0.6
COC(=O)COc1ccc(=O)n(-c2ccccc2)n1,22.7,0.4,62.7*,0.8
Cc1ccc(-c2cc(C(=O)NN=C3CCCC3)c3ccccc3n2)cc1,25.3,0.8,16.4,0.7
COC(=O)Cc1[nH]nc2c1C1(C(=O)N(Cc3ccccc3)c3ccccc31)C(C#N)=C(N)O2 (configuration not stated),60.8*,0.4,64.5*,0.4
CCn1cc(C(=O)N2CCCC2)c(=O)c2cc(S(=O)(=O)N3CCOCC3)ccc21,4.2,1.1,-11.4,1
Cc1ccccc1Sc1ncnc2onc(C)c12,48.8,0,96.2*,0.5
COc1ccc(C2=CC(=O)OC3(CCCC3)O2)cc1,15.7,0.6,35.5,0.8
Cc1[nH]c2ccccc2c(=O)c1SC(F)(F)C(F)C(F)(F)F (configuration not stated),21.6,0.4,57.7*,0.8
O=C(CN(C(=O)C1CSC(=O)C1)c1ccccc1F)NCc1ccc2c(c1)OCO2 (configuration not stated),44.3,0.1,86.7*,0.6
Cc1sc2ncnc(N3CCCCC3C)c2c1C (configuration not stated),47.3,0.2,78.9*,0.5
NS(=O)(=O)c1ccc(CCNC(=O)CCCC2=NS(=O)(=O)c3ccccc3N2)cc1,13.9,1,2.6,0.9
CCSc1nnc(NC(=O)c2nn(C(C)C)c(=O)c3ccccc23)s1,16.3,0.9,6.6,0.8
O=C(NCCc1ccccc1)c1ccc(-n2cnnn2)cc1,-3.6,0.9,8.4,1
CCC(=O)NC1(C(F)(F)F)C(=O)NC(C)=C1C#N (configuration not stated),3.5,0.9,12.3,1
O=C(c1cccnc1)N1CCN(Cc2ccccc2Br)CC1,-5.4,0.2,79.6*,1.1
CCOC(=O)C1=C(C)NC2=C(C(=O)CCC2)C1c1cccs1 (configuration not stated),64.5*,0.3,73.7*,0.4
CCC(c1nnc(SCc2nc3ccccc3s2)n1Cc1ccccc1)N(C)C (configuration not stated),74.4*,0.2,80.6*,0.3
CC(=O)Nc1coc2ccc(Br)cc12,10.0,1,1.6,0.9
CCOc1ccc(C(=O)NCc2cccs2)cc1,29.2,0.3,66.9*,0.7
SMILES,CYP2C9 inh,CYP2C19 act,CYP2C19 inhib,CYP2C9 activ
COc1cccc(CNc2cccc3cccnc23)c1O,-122.8,0.2,80.9*,2.2*
O=C1c2ccccc2C(=O)N1CCc1csc(-c2cccc(F)c2)n1,52.2*,0,100.0*,0.5
Oc1ccc(CNCC2COc3ccccc3O2)cc1 (configuration not stated),0.9,0.4,55.9*,1
CC(C)Sc1nc2ccccc2n1CC(N)=O,-12.3,1,-2.9,1.1
COc1ccc(-c2noc(CN(C)S(=O)(=O)c3ccc(Cl)cc3)n2)cc1OC,13.3,0.6,42.5,0.9
CN(C)C(CNS(=O)(=O)c1ccc(Cl)cc1)c1cccnc1 (configuration not stated),16.1,0.5,51.8*,0.8
Oc1ccc(Cl)cc1-c1cc(-c2ccccc2)n[nH]1,13.8,0.5,50.8*,0.9
CCN(CC)CCOC(=O)C1c2ccccc2Oc2ccccc21,-9.4,0.7,30.0,1.1
COc1ccc(NCN2C(=O)CCC2=O)cc1,20.5,0.8,15.8,0.8
CCn1nc(C(=O)N2CCc3ccccc3C2)c2ccccc2c1=O,69.4*,0.3,65.5*,0.3
CC(=O)Nc1ccc(S(=O)(=O)NCC(C)NS(=O)(=O)c2ccc(NC(C)=O)cc2)cc1 (configuration not stated),3.5,0.9,8.6,1
O=C(NCCNS(=O)(=O)c1ccc(Cl)cc1)c1cc(OCC(F)(F)F)ccc1OCC(F)(F)F,-5.6,0.6,41.9,1.1
